# Data: PMC7862700, “An all-to-all approach to the identification of sequence-specific readers for epigenetic DNA modifications on cytosine”
# Columns and labels:
# Test in all cases: DAPPL (digital affinity profiling via proximity ligation, sequencing); 10 mM Tris-HCl pH 7.5, 50 mM NaCl, 1 mM DTT, 4% glycerol, room temperature, 30 min; GST-TFs on glutathione beads, 16-mer random dsDNA library, 0.1% formaldehyde crosslink after washing; high values mean tight binding
# FLI1 = molecular target: T1, FLI1 (Homo sapiens, UniProt Q01543 1-452); conditions: protein: recombinant; tags: N-terminal GST; dsDNA, one strand shown
# T1 sequence: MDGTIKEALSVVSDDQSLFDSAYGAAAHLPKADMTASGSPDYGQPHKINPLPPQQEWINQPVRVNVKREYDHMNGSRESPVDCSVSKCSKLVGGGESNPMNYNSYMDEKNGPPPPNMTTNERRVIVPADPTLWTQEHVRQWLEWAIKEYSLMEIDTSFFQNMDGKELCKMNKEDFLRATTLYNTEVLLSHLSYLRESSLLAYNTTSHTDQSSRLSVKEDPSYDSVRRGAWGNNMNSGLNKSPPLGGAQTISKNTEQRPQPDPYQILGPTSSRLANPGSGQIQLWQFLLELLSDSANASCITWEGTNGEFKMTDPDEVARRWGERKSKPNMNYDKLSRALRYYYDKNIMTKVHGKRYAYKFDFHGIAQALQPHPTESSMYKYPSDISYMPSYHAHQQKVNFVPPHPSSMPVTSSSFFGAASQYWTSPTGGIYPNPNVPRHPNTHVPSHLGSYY
# How it was run: (§1)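 After expression in yeast as GST fusions, human transcription factors were bound to glutathione beads, DNA-barcoded and mixed with a tag-only sample. The pools were incubated with 200 nmole of a 16-mer random double-stranded DNA library in Tris/NaCl/DTT/glycerol buffer (30 min, room temperature), washed and crosslinked with 0.1% formaldehyde. Proximity ligation with BsaI/T4 ligase ran for 1 h at 37 °C, before PCR amplification and sequencing on an Illumina NextSeq500. Binding signal is a hexamer's read frequency for a factor divided by its frequency for the tag-only sample.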
# ELK1 = molecular target: T2, ELK1 (Homo sapiens, UniProt P19419 1-428); conditions: protein: recombinant; tags: N-terminal GST; dsDNA, one strand shown
# T2 sequence: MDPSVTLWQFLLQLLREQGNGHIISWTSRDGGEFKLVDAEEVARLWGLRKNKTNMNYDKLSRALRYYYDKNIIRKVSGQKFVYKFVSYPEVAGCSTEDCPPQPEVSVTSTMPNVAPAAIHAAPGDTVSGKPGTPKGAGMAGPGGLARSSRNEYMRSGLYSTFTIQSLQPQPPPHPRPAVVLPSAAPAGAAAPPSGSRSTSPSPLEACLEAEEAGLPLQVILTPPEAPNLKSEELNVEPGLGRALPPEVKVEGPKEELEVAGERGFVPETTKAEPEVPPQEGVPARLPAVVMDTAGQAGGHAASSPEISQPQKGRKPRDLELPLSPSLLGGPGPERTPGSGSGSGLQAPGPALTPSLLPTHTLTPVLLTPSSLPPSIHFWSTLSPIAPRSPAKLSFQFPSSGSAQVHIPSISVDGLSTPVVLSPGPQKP
# How it was run: as §1
# GABPA = molecular target: T3, GABPA (Homo sapiens, UniProt Q06546 1-454); conditions: protein: recombinant; tags: N-terminal GST; dsDNA, one strand shown
# T3 sequence: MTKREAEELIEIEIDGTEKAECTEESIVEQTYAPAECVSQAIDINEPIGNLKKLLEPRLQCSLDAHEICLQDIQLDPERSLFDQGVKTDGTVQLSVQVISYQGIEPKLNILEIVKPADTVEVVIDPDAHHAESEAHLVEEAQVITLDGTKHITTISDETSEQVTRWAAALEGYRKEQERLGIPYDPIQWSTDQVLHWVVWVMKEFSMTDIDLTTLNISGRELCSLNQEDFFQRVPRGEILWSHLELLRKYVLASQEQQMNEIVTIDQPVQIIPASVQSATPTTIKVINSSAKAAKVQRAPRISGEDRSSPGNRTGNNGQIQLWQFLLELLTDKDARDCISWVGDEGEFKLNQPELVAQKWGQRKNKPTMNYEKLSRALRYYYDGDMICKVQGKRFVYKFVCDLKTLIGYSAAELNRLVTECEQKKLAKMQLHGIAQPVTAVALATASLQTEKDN
# How it was run: as §1
# ERG = molecular target: T4, ERG (Homo sapiens, UniProt P11308 1-479); conditions: protein: recombinant; tags: N-terminal GST; dsDNA, one strand shown
# T4 sequence: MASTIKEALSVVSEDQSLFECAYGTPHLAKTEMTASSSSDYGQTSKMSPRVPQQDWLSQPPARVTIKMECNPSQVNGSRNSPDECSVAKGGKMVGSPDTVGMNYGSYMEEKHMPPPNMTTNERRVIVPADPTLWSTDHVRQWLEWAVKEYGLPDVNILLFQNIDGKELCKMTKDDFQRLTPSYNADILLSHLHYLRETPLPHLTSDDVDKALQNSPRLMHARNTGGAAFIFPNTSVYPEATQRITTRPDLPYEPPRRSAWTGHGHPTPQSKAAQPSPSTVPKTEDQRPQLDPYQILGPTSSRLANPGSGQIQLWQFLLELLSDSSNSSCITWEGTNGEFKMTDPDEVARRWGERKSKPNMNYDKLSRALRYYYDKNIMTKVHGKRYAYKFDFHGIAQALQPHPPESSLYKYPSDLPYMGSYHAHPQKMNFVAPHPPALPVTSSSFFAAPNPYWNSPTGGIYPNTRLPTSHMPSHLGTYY
# How it was run: as §1
# ELF1 = ELF1 (Homo sapiens, UniProt P32519 1-619); conditions: protein: recombinant; tags: N-terminal GST; dsDNA, one strand shown
# Sequence of ELF1 (P32519 whole entry): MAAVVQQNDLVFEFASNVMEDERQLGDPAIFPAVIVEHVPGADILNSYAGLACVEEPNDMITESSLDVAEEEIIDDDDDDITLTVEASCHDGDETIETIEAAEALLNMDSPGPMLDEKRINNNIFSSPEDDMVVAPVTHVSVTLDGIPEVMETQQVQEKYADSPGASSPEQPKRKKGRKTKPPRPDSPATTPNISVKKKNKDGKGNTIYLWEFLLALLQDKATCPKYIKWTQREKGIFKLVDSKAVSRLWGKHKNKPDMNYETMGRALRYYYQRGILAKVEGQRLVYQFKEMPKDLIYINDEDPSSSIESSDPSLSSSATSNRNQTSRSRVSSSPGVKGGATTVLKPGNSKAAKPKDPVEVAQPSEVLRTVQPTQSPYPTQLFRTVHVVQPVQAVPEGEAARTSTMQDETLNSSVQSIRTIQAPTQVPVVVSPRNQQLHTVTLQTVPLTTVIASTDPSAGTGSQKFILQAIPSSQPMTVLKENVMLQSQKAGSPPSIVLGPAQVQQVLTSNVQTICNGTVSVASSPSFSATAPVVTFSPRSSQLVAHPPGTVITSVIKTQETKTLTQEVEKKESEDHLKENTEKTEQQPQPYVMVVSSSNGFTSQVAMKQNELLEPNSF
# How it was run: as §1
# EHF = molecular target: T5, EHF (Homo sapiens, UniProt Q9NZC4 1-300); conditions: protein: recombinant; tags: N-terminal GST; dsDNA, one strand shown
# T5 sequence: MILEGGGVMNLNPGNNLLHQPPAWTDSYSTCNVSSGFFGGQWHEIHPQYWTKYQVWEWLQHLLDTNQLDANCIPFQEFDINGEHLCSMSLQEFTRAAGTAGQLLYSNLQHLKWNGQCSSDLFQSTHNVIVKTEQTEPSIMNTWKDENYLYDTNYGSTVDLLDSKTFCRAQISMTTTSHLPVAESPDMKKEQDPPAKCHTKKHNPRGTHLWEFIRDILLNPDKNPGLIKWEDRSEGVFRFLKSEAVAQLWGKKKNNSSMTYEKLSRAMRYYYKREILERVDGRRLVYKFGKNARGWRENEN
# How it was run: as §1
# SPI1 = SPI1 (Homo sapiens, UniProt P17947 1-270); conditions: protein: recombinant; tags: N-terminal GST; dsDNA, one strand shown
# How it was run: as §1
# SPIB = SPIB (Homo sapiens, UniProt Q01892 1-262); conditions: protein: recombinant; tags: N-terminal GST; dsDNA, one strand shown
# Sequence of SPIB (Q01892 whole entry): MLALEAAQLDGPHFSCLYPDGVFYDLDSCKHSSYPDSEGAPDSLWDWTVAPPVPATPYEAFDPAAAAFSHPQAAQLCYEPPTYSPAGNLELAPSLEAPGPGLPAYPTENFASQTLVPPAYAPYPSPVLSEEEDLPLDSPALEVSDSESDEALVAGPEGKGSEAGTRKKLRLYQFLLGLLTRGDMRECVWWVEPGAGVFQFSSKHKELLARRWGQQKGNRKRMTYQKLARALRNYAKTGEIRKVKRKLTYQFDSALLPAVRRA
# How it was run: as §1
# ELK3 = molecular target: T6, ELK3 (Homo sapiens, UniProt P41970 1-407); conditions: protein: recombinant; tags: N-terminal GST; dsDNA, one strand shown
# T6 sequence: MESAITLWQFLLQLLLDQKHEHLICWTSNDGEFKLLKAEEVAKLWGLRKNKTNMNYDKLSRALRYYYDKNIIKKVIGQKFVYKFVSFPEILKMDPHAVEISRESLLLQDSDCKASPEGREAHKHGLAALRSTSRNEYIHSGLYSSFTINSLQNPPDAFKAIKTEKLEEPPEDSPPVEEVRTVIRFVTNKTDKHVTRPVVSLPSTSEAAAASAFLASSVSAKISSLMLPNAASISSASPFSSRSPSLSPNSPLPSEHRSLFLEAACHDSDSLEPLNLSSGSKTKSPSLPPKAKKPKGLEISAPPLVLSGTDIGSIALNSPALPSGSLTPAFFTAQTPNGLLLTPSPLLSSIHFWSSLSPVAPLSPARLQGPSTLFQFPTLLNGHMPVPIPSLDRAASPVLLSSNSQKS
# How it was run: as §1
# FEV = molecular target: T7, FEV (Homo sapiens, UniProt Q99581 1-238); conditions: protein: recombinant; tags: N-terminal GST; dsDNA, one strand shown
# T7 sequence: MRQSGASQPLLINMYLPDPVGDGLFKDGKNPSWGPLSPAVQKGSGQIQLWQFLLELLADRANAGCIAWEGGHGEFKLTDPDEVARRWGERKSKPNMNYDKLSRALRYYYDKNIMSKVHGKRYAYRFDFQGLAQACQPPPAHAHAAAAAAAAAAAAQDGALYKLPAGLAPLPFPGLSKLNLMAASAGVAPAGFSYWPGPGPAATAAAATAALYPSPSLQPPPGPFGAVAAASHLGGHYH
# How it was run: as §1
# ETV5 = ETV5 (Homo sapiens, UniProt P41161 1-510); conditions: protein: recombinant; tags: N-terminal GST; dsDNA, one strand shown
# Sequence of ETV5 (P41161 whole entry): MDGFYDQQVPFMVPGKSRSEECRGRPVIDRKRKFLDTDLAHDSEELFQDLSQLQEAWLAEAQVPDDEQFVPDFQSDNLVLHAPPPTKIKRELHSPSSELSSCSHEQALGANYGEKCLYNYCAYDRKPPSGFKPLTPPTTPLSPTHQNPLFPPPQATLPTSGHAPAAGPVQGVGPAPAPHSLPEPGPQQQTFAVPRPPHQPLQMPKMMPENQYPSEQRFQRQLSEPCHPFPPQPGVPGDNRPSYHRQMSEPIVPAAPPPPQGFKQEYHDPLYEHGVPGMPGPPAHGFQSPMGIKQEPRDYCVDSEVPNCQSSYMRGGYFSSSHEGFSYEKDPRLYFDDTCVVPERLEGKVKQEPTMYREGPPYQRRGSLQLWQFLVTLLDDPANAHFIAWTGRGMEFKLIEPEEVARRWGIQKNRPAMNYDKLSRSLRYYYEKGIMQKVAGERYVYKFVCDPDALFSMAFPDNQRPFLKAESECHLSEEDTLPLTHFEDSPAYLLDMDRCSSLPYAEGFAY
# How it was run: as §1
# HSF1 = HSF1 (Homo sapiens, UniProt Q00613 1-529); conditions: protein: recombinant; tags: N-terminal GST; chain copies: 3; dsDNA, one strand shown
# Sequence of HSF1 (Q00613 whole entry): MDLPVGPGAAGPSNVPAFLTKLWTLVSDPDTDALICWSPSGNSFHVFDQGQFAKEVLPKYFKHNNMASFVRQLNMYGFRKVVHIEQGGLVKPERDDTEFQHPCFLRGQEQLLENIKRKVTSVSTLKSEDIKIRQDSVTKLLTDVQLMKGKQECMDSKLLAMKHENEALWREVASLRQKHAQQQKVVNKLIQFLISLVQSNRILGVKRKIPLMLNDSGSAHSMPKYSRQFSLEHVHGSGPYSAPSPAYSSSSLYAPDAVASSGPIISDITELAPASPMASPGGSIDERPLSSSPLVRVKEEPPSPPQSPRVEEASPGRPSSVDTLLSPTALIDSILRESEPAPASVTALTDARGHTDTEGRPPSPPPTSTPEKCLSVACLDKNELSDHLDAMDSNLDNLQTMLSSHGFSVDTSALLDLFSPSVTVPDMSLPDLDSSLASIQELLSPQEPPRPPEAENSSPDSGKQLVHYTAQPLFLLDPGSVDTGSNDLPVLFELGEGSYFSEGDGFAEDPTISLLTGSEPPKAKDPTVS
# How it was run: as §1
# SPIC = molecular target: T8, SPIC (Homo sapiens, UniProt Q8N5J4 1-248); conditions: protein: recombinant; tags: N-terminal GST; dsDNA, one strand shown
# T8 sequence: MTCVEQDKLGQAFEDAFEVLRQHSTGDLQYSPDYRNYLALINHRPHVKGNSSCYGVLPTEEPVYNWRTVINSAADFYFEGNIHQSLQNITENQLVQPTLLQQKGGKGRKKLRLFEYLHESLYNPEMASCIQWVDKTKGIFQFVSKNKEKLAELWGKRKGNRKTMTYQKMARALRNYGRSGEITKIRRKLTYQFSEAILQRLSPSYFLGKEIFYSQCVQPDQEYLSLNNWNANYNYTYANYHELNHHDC
# How it was run: as §1
# ELF4 = ELF4 (Homo sapiens, UniProt Q99607 1-663); conditions: protein: recombinant; tags: N-terminal GST; dsDNA, one strand shown
# Sequence of ELF4 (Q99607 whole entry): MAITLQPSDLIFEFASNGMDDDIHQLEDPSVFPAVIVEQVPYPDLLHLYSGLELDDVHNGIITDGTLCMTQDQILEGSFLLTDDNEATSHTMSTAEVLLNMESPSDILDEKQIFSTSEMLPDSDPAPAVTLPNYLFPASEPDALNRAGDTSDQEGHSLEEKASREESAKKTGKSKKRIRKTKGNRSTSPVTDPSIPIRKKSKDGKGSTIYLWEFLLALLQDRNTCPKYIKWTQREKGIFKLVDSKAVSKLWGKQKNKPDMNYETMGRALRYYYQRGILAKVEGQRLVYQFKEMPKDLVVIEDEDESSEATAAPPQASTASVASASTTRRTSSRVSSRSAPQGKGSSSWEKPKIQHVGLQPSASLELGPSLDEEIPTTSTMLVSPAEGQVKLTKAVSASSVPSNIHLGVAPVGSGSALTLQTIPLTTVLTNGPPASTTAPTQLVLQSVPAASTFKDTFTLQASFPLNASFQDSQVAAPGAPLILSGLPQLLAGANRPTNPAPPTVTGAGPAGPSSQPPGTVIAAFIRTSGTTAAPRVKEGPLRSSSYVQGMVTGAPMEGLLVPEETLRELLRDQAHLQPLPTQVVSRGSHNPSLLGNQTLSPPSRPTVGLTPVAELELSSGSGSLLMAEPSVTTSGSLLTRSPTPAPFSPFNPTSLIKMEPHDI
# How it was run: as §1
# ELK4 = molecular target: T9, ELK4 (Homo sapiens, UniProt P28324-2 1-405); conditions: protein: recombinant; tags: N-terminal GST; dsDNA, one strand shown
# T9 sequence: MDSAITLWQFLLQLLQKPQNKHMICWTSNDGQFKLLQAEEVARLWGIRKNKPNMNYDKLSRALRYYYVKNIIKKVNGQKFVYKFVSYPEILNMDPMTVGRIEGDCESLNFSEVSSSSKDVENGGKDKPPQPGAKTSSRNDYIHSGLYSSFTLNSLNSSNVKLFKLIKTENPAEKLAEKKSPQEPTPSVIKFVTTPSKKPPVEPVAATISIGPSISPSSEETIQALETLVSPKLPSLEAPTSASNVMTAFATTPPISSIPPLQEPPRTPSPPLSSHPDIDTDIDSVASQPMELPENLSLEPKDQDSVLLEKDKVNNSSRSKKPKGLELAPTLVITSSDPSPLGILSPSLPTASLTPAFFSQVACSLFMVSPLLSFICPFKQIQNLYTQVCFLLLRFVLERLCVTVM
# How it was run: as §1
# ETV2 = molecular target: T10, ETV2 (Homo sapiens, UniProt O00321 1-342); conditions: protein: recombinant; tags: N-terminal GST; dsDNA, one strand shown
# T10 sequence: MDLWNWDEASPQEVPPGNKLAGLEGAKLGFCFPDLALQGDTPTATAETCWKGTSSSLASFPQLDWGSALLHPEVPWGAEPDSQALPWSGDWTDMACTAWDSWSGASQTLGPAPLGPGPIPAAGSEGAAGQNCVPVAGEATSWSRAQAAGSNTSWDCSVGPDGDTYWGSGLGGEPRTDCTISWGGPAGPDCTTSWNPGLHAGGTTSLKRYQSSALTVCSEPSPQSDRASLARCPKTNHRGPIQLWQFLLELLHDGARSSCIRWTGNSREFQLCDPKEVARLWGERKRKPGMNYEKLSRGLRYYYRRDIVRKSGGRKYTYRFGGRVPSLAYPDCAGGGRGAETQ
# How it was run: as §1
# ELF3 = molecular target: T11, ELF3 (Homo sapiens, UniProt P78545 1-371); conditions: protein: recombinant; tags: N-terminal GST; dsDNA, one strand shown
# T11 sequence: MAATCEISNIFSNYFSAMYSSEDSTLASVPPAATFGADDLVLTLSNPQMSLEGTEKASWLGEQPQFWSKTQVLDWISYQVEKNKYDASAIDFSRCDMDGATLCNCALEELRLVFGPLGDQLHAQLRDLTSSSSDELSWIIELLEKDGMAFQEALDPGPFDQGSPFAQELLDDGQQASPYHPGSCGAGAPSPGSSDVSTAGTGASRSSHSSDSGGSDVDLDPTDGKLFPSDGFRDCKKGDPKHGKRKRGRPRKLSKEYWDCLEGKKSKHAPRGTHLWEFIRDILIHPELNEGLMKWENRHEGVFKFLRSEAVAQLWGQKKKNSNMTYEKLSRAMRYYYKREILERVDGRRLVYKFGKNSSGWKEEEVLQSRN
# How it was run: as §1
# CRX = CRX (Homo sapiens, UniProt O43186 1-299); conditions: protein: recombinant; tags: N-terminal GST; dsDNA, one strand shown
# Sequence of CRX (O43186 whole entry): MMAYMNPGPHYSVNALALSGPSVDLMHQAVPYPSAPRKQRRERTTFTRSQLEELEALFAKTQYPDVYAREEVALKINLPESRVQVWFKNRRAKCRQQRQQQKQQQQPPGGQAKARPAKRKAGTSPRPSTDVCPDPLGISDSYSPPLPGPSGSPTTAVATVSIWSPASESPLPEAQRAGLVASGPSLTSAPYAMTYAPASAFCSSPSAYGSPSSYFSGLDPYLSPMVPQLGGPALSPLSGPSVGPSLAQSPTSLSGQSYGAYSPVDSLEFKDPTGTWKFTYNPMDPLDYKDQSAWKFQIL
# How it was run: as §1
# ETV1 = ETV1 (Homo sapiens, UniProt P50549 1-477); conditions: protein: recombinant; tags: N-terminal GST; dsDNA, one strand shown
# Sequence of ETV1 (P50549 whole entry): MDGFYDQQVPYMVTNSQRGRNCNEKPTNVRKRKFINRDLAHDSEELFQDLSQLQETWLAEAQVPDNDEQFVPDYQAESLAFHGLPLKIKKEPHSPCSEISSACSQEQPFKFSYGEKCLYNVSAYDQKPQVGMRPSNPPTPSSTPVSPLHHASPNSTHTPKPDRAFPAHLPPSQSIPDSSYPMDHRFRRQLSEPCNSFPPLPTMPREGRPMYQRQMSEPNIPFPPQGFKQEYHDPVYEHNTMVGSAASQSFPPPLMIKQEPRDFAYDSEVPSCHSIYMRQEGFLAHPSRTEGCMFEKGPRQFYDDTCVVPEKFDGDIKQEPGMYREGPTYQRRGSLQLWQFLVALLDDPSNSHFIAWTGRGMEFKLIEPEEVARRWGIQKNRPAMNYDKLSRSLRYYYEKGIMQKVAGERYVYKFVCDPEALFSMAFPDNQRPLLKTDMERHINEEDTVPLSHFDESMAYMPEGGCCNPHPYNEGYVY
# How it was run: as §1
sequence,measurement,setting,value
ATTTGT,binding signal,FLI1,"1.36 fold enrichment (6-mer frequency, TF over GST control)"
same,binding signal,ELK1,"1.36 fold enrichment (6-mer frequency, TF over GST control)"
same,binding signal,GABPA,"1.34 fold enrichment (6-mer frequency, TF over GST control)"
same,binding signal,ERG,"1.28 fold enrichment (6-mer frequency, TF over GST control)"
same,binding signal,ELF1,"1.31 fold enrichment (6-mer frequency, TF over GST control)"
same,binding signal,EHF,"1.3 fold enrichment (6-mer frequency, TF over GST control)"
same,binding signal,SPI1,"1.26 fold enrichment (6-mer frequency, TF over GST control)"
same,binding signal,SPIB,"1.27 fold enrichment (6-mer frequency, TF over GST control)"
same,binding signal,ELK3,"1.24 fold enrichment (6-mer frequency, TF over GST control)"
same,binding signal,FEV,"1.34 fold enrichment (6-mer frequency, TF over GST control)"
same,binding signal,ETV5,"1.41 fold enrichment (6-mer frequency, TF over GST control)"
same,binding signal,HSF1,"1.33 fold enrichment (6-mer frequency, TF over GST control)"
same,binding signal,SPIC,"1.35 fold enrichment (6-mer frequency, TF over GST control)"
same,binding signal,ELF4,"1.32 fold enrichment (6-mer frequency, TF over GST control)"
same,binding signal,ELK4,"1.45 fold enrichment (6-mer frequency, TF over GST control)"
same,binding signal,ETV2,"1.44 fold enrichment (6-mer frequency, TF over GST control)"
same,binding signal,ELF3,"1.41 fold enrichment (6-mer frequency, TF over GST control)"
same,binding signal,CRX,"1.58 fold enrichment (6-mer frequency, TF over GST control)"
same,binding signal,ETV1,"1.23 fold enrichment (6-mer frequency, TF over GST control)"
